Where a name gives a salt, the structure may show the parent alone. ± gives the uncertainty stated by the source.

In the test the test system is THP-1. Description: CD86 surface expression induction over DMSO control (% over DMSO); higher = stronger dendritic cell activation. The settings on record: exposure time: 24 h. As to the method: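 hCLAT-like CD54 and CD86 surface expression on THP1 cells after 24 h exposure at a single concentration (highest non-cytotoxic concentration, or 100-200 µM if not cytotoxic). Flow cytometry (iQue) was run on 5,000 live cells.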
Turning to `C[C@@H]1O[C@@H](O[C@H]2C[C@@H](O)[C@]3(CO)[C@H]4[C@H](O)C[C@]5(C)[C@@H](C6=CC(=O)OC6)CC[C@]5(O)[C@@H]4CC[C@]3(O)C2)[C@H](O)[C@H](O)[C@H]1O` [Ouabain] (10 µM), the “CD86 surface expression induction” value is 51.7 ± 16. On to `CC(C)Nc1ccc(Nc2ccccc2)cc1` [N-Isopropyl-N'-phenyl-p-phenylenediamine] (10 µM), for which the “CD86 surface expression induction” value was determined as 91.4 ± 6.8. Take `CN(C)c1ccc(N(C)C)cc1` [*N,N,N',N'-Tetramethyl-p-phenylenediamine] (200 µM): the “CD86 surface expression induction” value is 52.4 ± 59. Consider `CCCCOCN(C(=O)CCl)c1c(CC)cccc1CC` [Butachlor] (10 µM), for which the “CD86 surface expression induction” value was -11.7 ± 10. With `Cc1ccc(N=C=O)cc1N=C=O` [Toluene-2,4-diisocyanate] (100 µM), the “CD86 surface expression induction” value stood at 3.76 ± 8.7. `c1ccc(-c2cccc(-c3ccccc3)c2)cc1` [1,1':3',1''-Terphenyl] (200 µM): the “CD86 surface expression induction” value is 17.1 ± 26. Take `Cl/C=C\C[N+]12CN3CN(CN(C3)C1)C2` [Chloroallyl methenamine chloride] (10 µM): the “CD86 surface expression induction” value was -4.14 ± 1.1. With `O=[N+]([O-])c1c(Cl)c(Cl)c(Cl)c(Cl)c1Cl` [Pentachloronitrobenzene] (100 µM), the “CD86 surface expression induction” value turned out to be 55.3 ± 53. The value for `CCc1cccc(CC)c1N(COC)C(=O)CCl` [Alachlor] (100 µM) was 22.3 ± 7.5; that for `[OH-].c1cc[c]([Sn+]([c]2ccccc2)[c]2ccccc2)cc1` [Triphenyltin hydroxide] (10 µM) was 77.3 ± 9.9. Consider `CN(C)S(=O)(=O)N(SC(F)(Cl)Cl)c1ccccc1` [Dichlofluanid] (10 µM), for which the “CD86 surface expression induction” value was found to be 88.09 ± 0.57. Take `c1ccc2sc(SNC3CCCCC3)nc2c1` [N-Cyclohexyl-2-benzothiazolesulfenamide] (100 µM): the “CD86 surface expression induction” value was 8.63 ± 9.4. Regarding `OCc1ccco1` [Furfuryl alcohol] (201 µM), the “CD86 surface expression induction” value was determined as 5.82 ± 11. In the case of `CC(C)CC(C)Nc1ccc(Nc2ccccc2)cc1` (centres undefined) [N-(1,3-Dimethylbutyl)-N'-phenyl-p-phenylenediamine] (10 µM), the “CD86 surface expression induction” value stood at 59.8 ± 11. For `Nc1ccc(Cl)cc1N` [4-Chloro-1,2-diaminobenzene*] (200 µM), the “CD86 surface expression induction” value amounted to 71.3 ± 120. Regarding `Cc1cc(C2CC2)nc(Nc2ccccc2)n1` [Cyprodinil] (200 µM), the “CD86 surface expression induction” value turned out to be 44.9 ± 64. On to `ClC1=C(Cl)C(Cl)(Cl)C(Cl)=C1Cl` [Hexachlorocyclopentadiene] (200 µM), for which the “CD86 surface expression induction” value came out at 99.2 ± 97. Consider `Nc1ccc(Cl)cc1Cl` [2,4-Dichloroaniline] (200 µM), for which the “CD86 surface expression induction” value was -3.25 ± 7.7.

With `O=[N+]([O-])c1cc([N+](=O)[O-])c2ccccc2c1` [1,3-Dinitronaphthalene] (200 µM), the “CD86 surface expression induction” value turned out to be 2.95 ± 4.5. With `Nc1ccc(-c2ccccc2)cc1` [4-Biphenylamine hydrochloride] (100 µM), the “CD86 surface expression induction” value was -3.55 ± 5.8.

On to `Fc1ccc(Oc2ccnc3cc(Cl)cc(Cl)c23)cc1` [Quinoxyfen] (200 µM), for which the “CD86 surface expression induction” value was determined as 2.53 ± 5. For `O=[N+]([O-])c1ccc(Oc2ccc(C(F)(F)F)cc2[N+](=O)[O-])cc1` [Fluorodifen] (10 µM) the value was -11.9 ± 9.2; for `S=C=NCc1ccccc1` (10 µM), 64.3 ± 6.8; for `Nc1ccc(N)cc1` [1,4-Benzenediamine] (10 µM), 29. Take `CCCOC/C(=N\c1ccc(Cl)cc1C(F)(F)F)n1ccnc1` [Triflumizole] (10 µM): the “CD86 surface expression induction” value was -11.1 ± 7.1. On to `COc1ccccc1N` [2-Methoxyaniline hydrochloride] (100 µM), for which the “CD86 surface expression induction” value is -19.9 ± 30.

As for `c1cc(OCC2CO2)cc(OCC2CO2)c1` (centres undefined) [Diglycidyl resorcinol ether (DGRE)] (10 µM), the “CD86 surface expression induction” value was -10.6 ± 5. For the molecule `CN(C)c1ccc(N)cc1` [N,N-Dimethyl-p-phenylenediamine] (100 µM), the “CD86 surface expression induction” value turned out to be 44.5 ± 46. Take `CCC(C)(c1ccc(O)cc1)c1ccc(O)cc1` [Bisphenol B] (200 µM): the “CD86 surface expression induction” value came to 4.76 ± 3. In the case of `Nc1ccc([N+](=O)[O-])cc1N` [4-Nitro-1,2-phenylenediamine] (100 µM), the “CD86 surface expression induction” value was -1.29 ± 1.9. On to `[CH3][Hg][Cl]` [Methyl mercuric (II) chloride] (10 µM), for which the “CD86 surface expression induction” value came out at 86 ± 7.1. Take `CCS(=O)(=O)CCSP(=O)(OC)OC` [Demeton-S-methylsulphon] (10 µM): the “CD86 surface expression induction” value is -12.6 ± 14. The value for `N#CCC#N` [Propanedinitrile] (199 µM) was -2.3 ± 0.49; that for `CCOP(=S)(OCC)SC(CCl)N1C(=O)c2ccccc2C1=O` (centres undefined) [Dialifor] (100 µM) was 0.69 ± 0.85; that for `CCOC(=O)NC(=S)Nc1ccccc1NC(=S)NC(=O)OCC` [Thiophanate] (100 µM) was 10.2 ± 18. In the case of `CCC(C)(NC(=O)c1cc(Cl)c(C)c(Cl)c1)C(=O)CCl` (centres undefined) [Zoxamide] (10 µM), the “CD86 surface expression induction” value is -5.9 ± 2.3. Take `C=CC(=O)OCC(COC(=O)C=C)(COC(=O)C=C)COC(=O)C=C` [Pentaerythritol tetraacrylate] (10 µM): the “CD86 surface expression induction” value came out at 8.9 ± 7.2. As to `NNCc1ccccc1` (100 µM), the “CD86 surface expression induction” value worked out at 2.81 ± 0.59. `O=C1C=CC(=O)c2ccccc21` (10 µM): the “CD86 surface expression induction” value was 366 ± 22.
